# From PubChem
# In the library only some 6.3% were active in any assay of this set; here they are far more common.
# A340 absorber – compound light absorbance at 340 nm, profiling panel, artefact control, biochemical, MLSMR library, data from PS, PMK, MK assays; compound absorbance at 340 nm, fold over control; fold change at 10 µM; 65,000 tested, under 10 active; AID 708, 2007;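 active = at 10 µM dose, initial 340 nm absorbance at least 2 fold that of control wells; inactive = change under 2 fold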;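 also: initial absorbance extrapolated from kinetic A340 decline of NADH oxidation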
# Spn MK inh – S. pneumoniae MK inhibitors, primary screen, biochemical, PK/LDH-coupled NADH absorbance. purified MK, PK/LDH-coupled NADH absorbance 340 nm. inhibition, % at 10 µM. 0.48% of 65,000 active. AID 555, 2006;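 active = ranked among the strongest by inhibition in the single 10 µM screen, a fixed top-ranked set picked for dose follow-up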
# PMK inhibit – S. pneumoniae PMK inhibitors, primary screen, biochemical, mevalonate pathway, pilot trial included. phosphomevalonate kinase (Streptococcus pneumoniae D39). inhibition, % at 10 µM. AID 539, 2006. purified PMK, PK/LDH-coupled NADH absorbance 340 nm. 0.49% of 65,000 active;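 active = top-ranked compounds by inhibition in the single 10 µM screen, taking a fixed number of the strongest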;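 also: 0% = full reaction with DMSO carrier and 100% = background rate without enzyme reaction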
# NADH coupling – inhibitors of PK/LDH coupling enzymes, profiling panel, artefact control, biochemical, MLSMR library. coupled PK/LDH NADH assays, four targets. IC50, µM (titrated, usually from 10 µM), inactives show at the top dose inhibition. 0.02% of 65,000 active;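 active = single-dose screening hits from any of four coupled enzyme assays that gave an IC50 when retested across doses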;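 also: the DPM-DC format reads NADH fluorescence rather than 340 nm absorbance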
# Autofluor 339 – intrinsic fluorescence of library compounds, ex339/em460 – biochemical, MLSMR library, data from DPM-DC assay, artefact control, profiling panel; compound autofluorescence, ex339/em460 nm, NADH buffer; active compounds read high; 1 = no-compound wells, NADH background; fluorescence fold increase at 10 µM; 5.5% of 65,000 active;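 active = at 10 µM, mean starting fluorescence two-fold or more over control wells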;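 also: signal is the first read of a kinetic run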
# DPM-DC inhibit – S. pneumoniae DPM-DC inhibitors, primary screen, biochemical, PK/LDH-coupled NADH fluorescence. diphosphomevalonate decarboxylase (Streptococcus pneumoniae D39). purified DPM-DC. calls only at 10 µM. 0.49% of 65,000 active. AID 556, 2006;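 active = the 320 compounds with the highest percent inhibition in the single-dose primary screen, excluding strongly autofluorescent ones, cut at about 32% in these data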;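 also: kinetic rate of NADH fluorescence loss reporting ADP formed by the decarboxylase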
# Numbers without * were called inactive; i = inactive; x = no result given; + = active, no number.
SMILES,A340 absorber,Spn MK inh,PMK inhibit,NADH coupling,Autofluor 339,DPM-DC inhibit
COCC(C)NC(=O)c1cc(-c2ccccc2OC)on1 (configuration not stated),1,7.0,14.0,7.0%,1.18,i
Cc1nnc2sc(-c3ccc(NC(=O)CSc4ccc(Cl)cc4)cc3)nn12,1.08,4.0,5.0,4.0%,1.59,i
Oc1ccccc1-c1nnc(-c2ccc(C(F)(F)F)cc2)o1,1.02,0.0,22.0,17.0%,2.49*,i
O=c1c(-c2nc3ccccc3o2)c2oc3ccccc3n2c2ccccc12,1.15,0.0,7.0,4.0%,4.96*,x
CCN(CC)CCNc1nc(-c2ccco2)c2c(c1C#N)CC(C)(C)OC2,1.06,0.0,6.0,3.0%,2.33*,x
CCOC(=O)c1[nH]c2ccc(OC)cc2c1NC(=O)C(C)N1CCC2(CC1)OCCO2 (configuration not stated),1.06,9.0,6.0,8.0%,3.8*,x
Clc1ccc(COn2nnc3ccccc32)c(Cl)c1,1.06,7.0,6.0,4.0%,1.09,i
COC(=O)CSc1nc(C)c(C(C)=O)cc1C#N,0.98,7.0,1.0,3.0%,1.06,i
CN(C)C(=O)c1c(-c2ccccc2)oc2ccc(O)cc12,1.12,5.0,0.0,3.0%,2.22*,x
COc1ccccc1N1CCN(C(=O)C2CCN(S(=O)(=O)c3ccc(Cl)cc3)CC2)CC1,1.01,8.0,0.0,3.0%,1.07,i
CCCOc1ccc(C2c3c(oc4cc(C)c(C)cc4c3=O)C(=O)N2CCCN(C)C)cc1OCC (configuration not stated),1.1,5.0,3.0,3.0%,1.1,i
O=C(COC(=O)Cc1ccc(S(=O)(=O)N2CCOCC2)s1)NCc1ccccc1,0.99,49.0*,13.0,21.0%,1.05,i
CCOC(=O)c1cccc(S(=O)(=O)N(CCO)Cc2cc3cc(OC)c(OC)cc3[nH]c2=O)c1,1.04,0.0,9.0,3.0%,1.29,i
Cc1cccc(Cc2c(C)nc3c(C(=O)NCc4ccco4)cnn3c2C)c1,1.04,1.0,13.0,7.0%,3.85*,i
CCOCCc1nnc(NC(=O)CSc2ccccc2)s1,1.02,6.0,2.0,3.0%,1.06,i
COc1cc(NC(=O)c2cc3c(=O)n(C)c4ccccc4c3n2C)cc(OC)c1OC,1.07,8.0,0.0,4.0%,2.03*,x
Cc1ccc(CNc2oc(-c3ccco3)nc2C#N)cc1,1.04,7.0,3.0,5.0%,2.1*,x
COC(=O)CC1SC(=O)NC1=Nc1ccccc1 (configuration not stated),1.01,7.0,11.0,39.0%,1.73,+
CCOC(=O)C1CCCN(CC(=O)Nc2c(C(=O)OC)[nH]c3ccc(C)cc23)C1 (configuration not stated),1.05,12.0,12.0,12.0%,2.6*,i
CCC(C)(C)NC(=O)CN(C(=O)c1snc(C(N)=O)c1N)c1ccc2c(c1)OCO2,1.04,0.0,0.0,4.0%,1.08,i
COc1cc(NS(=O)(=O)c2cccc3nsnc23)c(C(=O)O)cc1OC,0.97,1.0,10.0,4.0%,0.99,i
COCCCn1c(=N)c(C(=O)NCC2CCCO2)cc2c(=O)n3cccc(C)c3nc21 (configuration not stated),1,11.0,11.0,3.0%,2.89*,x
COc1ccc(-c2ccc(-c3noc(-c4ccccc4F)n3)c(OC)n2)cc1,1.08,7.0,7.0,7.0%,3.7*,x
COc1ccc(-c2nc3ccccc3c(=O)n2CCCN2CCOCC2)cc1,1.02,4.0,8.0,4.0%,1.12,i
Cc1n[nH]c(C)c1N1C(=O)c2cccc3c(N4CCCCCC4)ccc(c23)C1=O,1.04,5.0,32.0*,12.0%,1.11,i
Cc1ccccc1N(C)S(=O)(=O)c1ccc2[nH]cc(C(=O)NCC3CCCO3)c(=O)c2c1 (configuration not stated),1.01,0.0,21.0,16.0%,2.15*,i
Cc1cc(C)c(C#N)c(SCC(=O)Nc2nnc(-c3ccccc3)s2)n1,1.08,8.0,0.0,4.0%,2.12*,x
